Records with an inconclusive call do not appear. A call without a number means that no potency is given here. Active and inactive are the calls of the source. Unless noted, the call rests on the fitted dose curve; in most records, active means well fitted curve in the direction sought with a large enough effect; inconclusive means small, poorly fitted or top-dose-only effect, or another doubt; inactive means no such curve, though single readings can be large; an effect the other way counts as inactive or inconclusive.
Assays:
[1] = qHTS assay for measurement of the activity of small molecule inhibitors on Zika virus induced Caspase-3 activity in human iPSC derived neural progenitor cells (hNPCs) (AID 1224857); further: nearly all actives have a fitted effect of over 65% in size
Outline: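 Quantitative HTS format: human iPSC neural progenitors, 1 h compound pretreatment, ZIKV 2 FFU/cell for 6 h at 37 C. Percent inhibition derived from luminescent caspase-3/7 signal between uninfected and infected controls.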

[2] = qHTS assay for measurement of the activity of small molecule inhibitors on Zika virus induced Caspase-3 activity in human astrocytoma cells (AID 1224859)
Outline: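 Readout is luminescence from Caspase-Glo 3/7 added after a 6 h ZIKV infection (2 FFU/cell) of compound-pretreated (1 h) SNB-19 cells; data expressed as % inhibition versus uninfected and infected wells.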

[3] = Natriuretic polypeptide receptor (hNpr1) antagonism - Pilot counterscreen GloSensor control cell line (AID 1347045; calls by dose curve; further: series mostly up to about 38 µM)
Outline: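 This counterscreen uses HEK293 cells expressing the GIP/pGS-40F cGMP biosensor. Compound-treated cells are challenged with 50 uM sodium nitroprusside, and the luciferase signal is compared before and after stimulation.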

[4] = target: Atrial natriuretic peptide receptor 1 (Homo sapiens) (UniProt P16066); assay: Natriuretic polypeptide receptor (hNpr1) antagonism - Pilot screen (AID 1347049; calls by dose curve;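 further: agonist-evoked cGMP luminescence read 20 min after hNppA addition; series mostly up to about 58 µM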)
Chain of Atrial natriuretic peptide receptor 1 (Homo sapiens) (P16066 whole entry, looked up): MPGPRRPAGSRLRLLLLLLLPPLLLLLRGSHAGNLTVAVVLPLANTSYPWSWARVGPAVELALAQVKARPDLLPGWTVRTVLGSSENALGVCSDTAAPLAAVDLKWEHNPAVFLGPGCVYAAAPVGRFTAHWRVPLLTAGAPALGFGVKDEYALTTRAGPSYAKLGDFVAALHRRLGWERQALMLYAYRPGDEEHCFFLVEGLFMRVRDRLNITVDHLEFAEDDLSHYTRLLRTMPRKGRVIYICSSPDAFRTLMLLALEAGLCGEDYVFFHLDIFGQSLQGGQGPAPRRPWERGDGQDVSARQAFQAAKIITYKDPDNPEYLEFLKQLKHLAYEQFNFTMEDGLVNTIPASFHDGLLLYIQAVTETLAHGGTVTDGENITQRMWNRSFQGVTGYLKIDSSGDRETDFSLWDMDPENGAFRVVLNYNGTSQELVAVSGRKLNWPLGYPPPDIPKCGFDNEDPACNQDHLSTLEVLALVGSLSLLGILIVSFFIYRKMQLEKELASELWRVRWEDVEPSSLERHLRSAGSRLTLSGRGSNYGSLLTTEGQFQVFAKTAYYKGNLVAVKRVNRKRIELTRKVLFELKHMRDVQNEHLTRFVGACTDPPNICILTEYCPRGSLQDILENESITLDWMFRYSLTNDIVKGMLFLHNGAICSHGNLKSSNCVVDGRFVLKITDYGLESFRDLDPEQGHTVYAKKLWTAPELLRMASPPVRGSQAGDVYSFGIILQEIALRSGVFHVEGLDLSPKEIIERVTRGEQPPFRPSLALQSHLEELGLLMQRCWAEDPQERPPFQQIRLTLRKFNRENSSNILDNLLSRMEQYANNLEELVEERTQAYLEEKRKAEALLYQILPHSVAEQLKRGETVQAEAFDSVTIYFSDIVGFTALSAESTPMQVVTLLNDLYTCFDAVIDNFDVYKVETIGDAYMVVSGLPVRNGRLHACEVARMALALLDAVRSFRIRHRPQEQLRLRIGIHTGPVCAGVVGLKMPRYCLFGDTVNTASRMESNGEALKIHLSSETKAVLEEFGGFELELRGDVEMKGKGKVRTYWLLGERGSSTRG
Outline: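 Readout is cGMP-driven firefly luciferase luminescence in HEK293 cells carrying hNpr1 and a PDE5-domain GloSensor, read before and 20 min after 0.1 nM hNppA stimulation. Cells had 2% substrate reagent for 2 h and test compound for 30 min.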

[5] = target: Atrial natriuretic peptide receptor 2 (Homo sapiens) (UniProt P20594); assay: Natriuretic polypeptide receptor (hNpr2) antagonism - Pilot subtype selectivity assay (AID 1347050; calls by dose curve)
Chain of Atrial natriuretic peptide receptor 2 (Homo sapiens) (P20594 whole entry, looked up): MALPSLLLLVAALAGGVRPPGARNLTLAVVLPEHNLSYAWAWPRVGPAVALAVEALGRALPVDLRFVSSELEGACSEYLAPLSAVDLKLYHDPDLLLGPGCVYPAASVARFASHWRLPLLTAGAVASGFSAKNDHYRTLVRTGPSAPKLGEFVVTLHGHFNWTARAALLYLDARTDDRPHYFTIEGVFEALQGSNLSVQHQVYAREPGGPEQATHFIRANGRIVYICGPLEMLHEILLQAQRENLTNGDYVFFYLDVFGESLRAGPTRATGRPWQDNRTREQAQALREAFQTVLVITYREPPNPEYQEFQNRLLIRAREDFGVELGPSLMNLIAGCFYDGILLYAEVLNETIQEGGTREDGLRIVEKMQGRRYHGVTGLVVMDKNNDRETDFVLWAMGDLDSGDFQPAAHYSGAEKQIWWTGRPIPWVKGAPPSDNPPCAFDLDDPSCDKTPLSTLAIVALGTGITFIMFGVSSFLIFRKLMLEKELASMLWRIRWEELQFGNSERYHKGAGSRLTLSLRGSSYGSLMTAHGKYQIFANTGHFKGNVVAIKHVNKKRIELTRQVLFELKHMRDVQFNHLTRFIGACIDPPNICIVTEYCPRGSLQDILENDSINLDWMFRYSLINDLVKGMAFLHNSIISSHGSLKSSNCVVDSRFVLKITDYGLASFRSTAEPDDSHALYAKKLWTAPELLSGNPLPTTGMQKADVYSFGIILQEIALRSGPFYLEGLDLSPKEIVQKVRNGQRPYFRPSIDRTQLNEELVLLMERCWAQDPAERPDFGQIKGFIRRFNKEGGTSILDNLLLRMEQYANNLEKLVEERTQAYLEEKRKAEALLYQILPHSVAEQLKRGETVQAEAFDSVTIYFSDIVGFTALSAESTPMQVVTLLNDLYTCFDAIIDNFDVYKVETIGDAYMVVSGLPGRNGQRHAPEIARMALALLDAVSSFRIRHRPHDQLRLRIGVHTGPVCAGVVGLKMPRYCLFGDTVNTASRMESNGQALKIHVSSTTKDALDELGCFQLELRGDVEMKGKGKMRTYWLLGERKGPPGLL
Outline: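 Pilot selectivity screen against hNpr2: HEK293 cGMP-sensor cells are treated with LOPAC1280 compounds, then with hNppC peptide at 1 nM final. The cGMP-driven luminescence change over 20 min at room temperature is the read-out.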

[6] = NS1 protein of Zika virus - qHTS assay to identify small molecule inhibitors in human HEK 293 cells (AID 1347053); further: series mostly up to about 46 µM; nearly all actives have a fitted effect of over 55% in size
Outline: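 Following 20 h seeding, HEK 293 cells took compound, then 1 h later ZIKV MR766 (MOI = 0.5). Incubation ran 24 h at 37 C before TR-FRET detection of NS1; a drop in signal indicates inhibition.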

[7] = target: T1, Tyrosine-protein phosphatase non-receptor type substrate 1 (Homo sapiens) + Leukocyte surface antigen CD47 (Homo sapiens) (UniProt P78324+Q08722); assay: CD47-SIRPalpha protein protein interaction - LANCE assay qHTS validation (AID 1347057; active means well fitted curve in the direction sought with a large enough effect in the signal ratio, with a control signal flat, not every such curve was filed as active; the % refers to the signal ratio; further: series mostly up to about 38 µM)
T1 sequence (P78324 whole entry, looked up): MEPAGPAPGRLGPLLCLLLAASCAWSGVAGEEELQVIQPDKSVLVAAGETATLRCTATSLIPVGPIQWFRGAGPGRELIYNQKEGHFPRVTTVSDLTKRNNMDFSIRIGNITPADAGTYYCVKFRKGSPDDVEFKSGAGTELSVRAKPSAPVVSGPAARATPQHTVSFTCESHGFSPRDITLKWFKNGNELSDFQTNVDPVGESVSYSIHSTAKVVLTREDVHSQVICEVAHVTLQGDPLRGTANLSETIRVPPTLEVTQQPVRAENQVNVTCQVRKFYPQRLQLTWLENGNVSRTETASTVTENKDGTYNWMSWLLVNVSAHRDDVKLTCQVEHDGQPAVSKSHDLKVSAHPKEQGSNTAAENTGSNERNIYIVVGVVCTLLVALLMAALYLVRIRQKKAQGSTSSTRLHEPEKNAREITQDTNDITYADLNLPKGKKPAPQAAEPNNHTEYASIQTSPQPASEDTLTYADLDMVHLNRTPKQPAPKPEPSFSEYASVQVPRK
T1 sequence (Q08722 whole entry, looked up): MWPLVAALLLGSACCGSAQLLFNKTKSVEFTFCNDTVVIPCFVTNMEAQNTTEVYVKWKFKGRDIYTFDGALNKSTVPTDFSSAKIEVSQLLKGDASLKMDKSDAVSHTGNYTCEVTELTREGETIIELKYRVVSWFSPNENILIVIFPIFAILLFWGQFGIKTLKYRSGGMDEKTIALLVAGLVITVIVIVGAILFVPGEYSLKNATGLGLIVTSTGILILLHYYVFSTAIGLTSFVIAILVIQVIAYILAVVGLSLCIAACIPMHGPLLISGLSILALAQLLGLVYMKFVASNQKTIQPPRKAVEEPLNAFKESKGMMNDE
Outline: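 First, His-tagged CD47 and Eu-labelled anti-His antibody met the compound for 30 min; next, site-specifically biotinylated SIRPalpha was added for 30 min; finally streptavidin-APC was added before reading the TR-FRET ratio.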

[8] = target: T1, Tyrosine-protein phosphatase non-receptor type substrate 1 (Homo sapiens) + Leukocyte surface antigen CD47 (Homo sapiens); assay: CD47-SIRPalpha protein protein interaction - HTRF assay qHTS validation (AID 1347058; active means well fitted curve in the direction sought with a large enough effect in the signal ratio, not every such curve was filed as active; the % refers to the signal ratio;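 further: recombinant soluble extracellular CD47 with His tag and biotinylated SIRPalpha domains; series mostly up to about 38 µM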)
Outline: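 TR-FRET read (Ch1/Ch2 ratio) of soluble extracellular CD47 and Avi-biotinylated SIRPalpha domains in PBS pH 7.4 with 0.05% IGEPAL; 7-point compound titration. Sequential 30 min room-temperature steps; non-biotinylated SIRPalpha as control inhibitor.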

[9] = target: Parathyroid hormone/parathyroid hormone-related peptide receptor (Homo sapiens) (UniProt Q03431); assay: qHTS for PTHR1 Agonists: Optimization Screen against the NCGC LOPAC library (AID 1347079);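 further: GloSensor cAMP luminescence in HEK-293 GP2 cells expressing human PTHR1 with IBMX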
Chain of Parathyroid hormone/parathyroid hormone-related peptide receptor (Homo sapiens) (Q03431 whole entry, looked up): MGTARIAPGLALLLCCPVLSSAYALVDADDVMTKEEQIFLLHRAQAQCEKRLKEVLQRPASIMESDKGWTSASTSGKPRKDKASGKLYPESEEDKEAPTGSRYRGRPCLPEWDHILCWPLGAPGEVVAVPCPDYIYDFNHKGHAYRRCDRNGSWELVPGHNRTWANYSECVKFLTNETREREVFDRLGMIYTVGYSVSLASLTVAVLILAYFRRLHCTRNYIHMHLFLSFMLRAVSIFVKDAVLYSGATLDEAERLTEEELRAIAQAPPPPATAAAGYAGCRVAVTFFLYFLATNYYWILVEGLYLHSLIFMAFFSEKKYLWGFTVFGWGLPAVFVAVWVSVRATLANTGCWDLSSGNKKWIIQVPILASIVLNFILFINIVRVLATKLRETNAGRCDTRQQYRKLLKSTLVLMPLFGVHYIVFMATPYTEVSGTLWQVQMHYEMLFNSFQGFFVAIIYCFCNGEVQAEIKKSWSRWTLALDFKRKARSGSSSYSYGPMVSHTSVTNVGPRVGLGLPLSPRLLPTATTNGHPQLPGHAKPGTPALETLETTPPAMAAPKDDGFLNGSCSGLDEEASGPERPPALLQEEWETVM
Outline: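 Compounds were tested across a qHTS titration. PTHR1-expressing GP2 cells report cAMP rises via GloSensor luminescence after 1 hr compound exposure at 37C with IBMX present.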

[10] = target: N-terminal Xaa-Pro-Lys N-methyltransferase 1 (Homo sapiens) (UniProt Q9BV86); assay: qHTS Assay for Inhibitors of N-terminal methyltransferase 1 (NTMT1): LOPAC validation of the NTMT1 SAHH-coupled ThioGlo3 Assay (AID 1347143);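 further: SAH from peptide methylation measured as thiol fluorescence via SAHH coupling and ThioGlo3; nearly all actives have a fitted effect of over 70% in size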; further: potency means the concentration at half of the fitted maximal effect
Chain of N-terminal Xaa-Pro-Lys N-methyltransferase 1 (Homo sapiens) (Q9BV86 whole entry, looked up): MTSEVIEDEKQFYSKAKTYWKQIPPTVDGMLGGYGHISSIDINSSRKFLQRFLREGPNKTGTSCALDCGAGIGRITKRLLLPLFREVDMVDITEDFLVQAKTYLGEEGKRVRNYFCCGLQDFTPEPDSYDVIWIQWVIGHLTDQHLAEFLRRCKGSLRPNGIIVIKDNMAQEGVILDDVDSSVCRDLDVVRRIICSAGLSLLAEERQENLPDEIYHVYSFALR
Outline: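 Inhibition of NTMT1 methylation of peptide SPKRIA is followed by converting SAH with SAHH and labelling the released thiol with ThioGlo3. Plates are read at 340/450nm before and 30 min after reagent addition, both at room temperature.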

[11] = test system: Zika virus NS2B-NS3 protease (unlinked); assay: Optimization of GU AMC qHTS for Zika virus inhibitors: Unlinked NS2B-NS3 protease assay (AID 1347151); further: nearly all actives have a fitted effect of over 80% in size; further: potency means the concentration at half of the fitted maximal effect
Outline: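 In this qHTS, compounds acted on 25 nM unlinked Zika NS2B–NS3 in pH 8.0 Tris/Tween buffer. Cleavage of an AMC peptide ran 15 min at room temperature, to about 20% conversion.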

[12] = target: T1, Tyrosine-protein phosphatase non-receptor type substrate 1 (Homo sapiens) + Leukocyte surface antigen CD47 (Homo sapiens); assay: CD47-SIRPalpha protein protein interaction - Alpha assay qHTS validation (AID 1347059);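 further: bead proximity luminescence from CD47 binding SIRPalpha after compound preincubation with SIRPalpha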
Outline: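 Binding is measured by AlphaScreen proximity: Ni-NTA acceptor beads capture His-CD47, streptavidin donor beads capture biotin-SIRPalpha. Each of three additions (SIRPalpha with compound, CD47, beads) incubates 30 min at room temperature protected from light.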

[13] = target: Furin (Homo sapiens) (UniProt P09958); assay: Furin counterscreen qHTS for Zika virus inhibitors (AID 1347149);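 further: purified recombinant full-length human furin enzyme at 5 nM; fluorescence gain from furin cutting a BOC-RVRR-AMC peptide substrate over 15 min; top concentration of the series differs between compounds; nearly all actives have a fitted effect of over 70% in size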
Chain of Furin (Homo sapiens) (P09958 whole entry, looked up): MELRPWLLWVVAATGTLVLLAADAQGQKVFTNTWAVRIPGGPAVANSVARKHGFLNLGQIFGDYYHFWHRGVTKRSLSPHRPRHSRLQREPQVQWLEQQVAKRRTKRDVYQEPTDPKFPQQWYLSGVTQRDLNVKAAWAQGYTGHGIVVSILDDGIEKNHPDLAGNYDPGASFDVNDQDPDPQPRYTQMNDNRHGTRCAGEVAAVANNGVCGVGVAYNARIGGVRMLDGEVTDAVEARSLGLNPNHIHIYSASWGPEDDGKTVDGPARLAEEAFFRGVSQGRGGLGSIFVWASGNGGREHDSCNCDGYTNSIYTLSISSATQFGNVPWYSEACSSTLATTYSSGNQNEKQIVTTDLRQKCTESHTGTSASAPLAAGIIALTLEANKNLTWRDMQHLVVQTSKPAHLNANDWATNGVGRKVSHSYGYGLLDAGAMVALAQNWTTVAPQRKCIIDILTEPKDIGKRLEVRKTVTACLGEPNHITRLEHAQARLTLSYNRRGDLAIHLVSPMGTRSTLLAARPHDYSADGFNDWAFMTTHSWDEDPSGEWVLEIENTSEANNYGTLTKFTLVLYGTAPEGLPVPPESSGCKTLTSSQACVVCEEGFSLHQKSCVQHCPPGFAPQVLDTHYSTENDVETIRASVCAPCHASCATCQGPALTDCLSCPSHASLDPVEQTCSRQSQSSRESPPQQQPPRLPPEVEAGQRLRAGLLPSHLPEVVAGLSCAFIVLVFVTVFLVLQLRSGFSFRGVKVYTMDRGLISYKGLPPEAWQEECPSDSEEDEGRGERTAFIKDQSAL
Outline: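 Fluorogenic cleavage of BOC-RVRR-AMC (2 microM final, Km ~15 µM) was monitored (ex 340, em 450 nm) at 37C after 15 min RT preincubation of 5 nM furin with compounds in HEPES pH 7.0 buffer with CaCl2 and Triton X-100. Percent inhibition was fitted to a 4-parameter Hill curve.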

NC(=O)c1cc[n+](CC2=C(C(=O)O)N3C(=O)[C@@H](NC(=O)[C@@H](c4ccccc4)S(=O)(=O)[O-])[C@H]3SC2)cc1
Potency [1]: inactive
Potency [2]: inactive
Potency [3]: inactive
Potency [4]: inactive
Potency [5]: inactive
Potency [6]: inactive
Potency [7]: inactive
outcome [8]: inactive
Potency [9]: inactive
Potency [10]: inactive
Potency [11]: inactive

C[C@H](NC(=O)/C(C#N)=C/c1ccc(O)c(O)c1)c1ccccc1
Potency [1]: inactive
Potency [2]: inactive
Potency [3]: inactive
Potency [4]: inactive
Potency [5]: inactive
Potency [6]: inactive
Potency [7]: inactive
Potency [12]: inactive
Potency [9]: inactive
Potency [10]: 25.1 µM (active)
Potency [11]: 2.38 µM (active)

CCC(=O)N1CCN(C(=O)c2ccccc2)CC1
Potency [1]: inactive
Potency [2]: inactive
Potency [3]: inactive
Potency [4]: inactive
Potency [5]: inactive
Potency [6]: inactive
Potency [7]: inactive
outcome [8]: inactive
Potency [9]: inactive
Potency [10]: inactive
Potency [11]: inactive

N=C(N)SCCc1cnc[nH]1
Potency [1]: inactive
Potency [2]: inactive
Potency [3]: inactive
Potency [4]: inactive
Potency [5]: inactive
Potency [6]: inactive
Potency [7]: inactive
Potency [12]: inactive
Potency [9]: inactive
Potency [10]: inactive
Potency [11]: inactive

CCCCCCCCCCC/C=C\C(C)(C)/C=C\CCCC(=O)O
Potency [1]: inactive
Potency [2]: inactive
Potency [3]: inactive
Potency [4]: inactive
Potency [5]: inactive
Potency [6]: inactive
Potency [7]: inactive
Potency [12]: inactive
Potency [9]: inactive
Potency [10]: inactive
Potency [11]: 6.7 µM (active)

COc1ccc(-c2ccc(N)[n+](CCCC(=O)O)n2)cc1
Potency [1]: inactive
Potency [2]: inactive
Potency [3]: inactive
Potency [4]: inactive
Potency [5]: inactive
Potency [6]: inactive
Potency [7]: inactive
Potency [12]: inactive
Potency [9]: inactive
Potency [10]: inactive
Potency [11]: inactive

NCCS(=O)O
Potency [1]: inactive
Potency [2]: inactive
Potency [3]: inactive
Potency [4]: inactive
Potency [5]: inactive
Potency [6]: inactive
Potency [7]: inactive
outcome [8]: inactive
Potency [9]: inactive
Potency [10]: inactive
Potency [11]: inactive

N=C(N)c1ccc(N)cc1
Potency [1]: inactive
Potency [2]: inactive
Potency [3]: inactive
Potency [4]: inactive
Potency [5]: inactive
Potency [6]: inactive
Potency [7]: inactive
outcome [8]: inactive
Potency [9]: inactive
Potency [11]: inactive

O=c1cc(-c2ccccc2F)[nH]c2cc3c(cc12)OCO3
Potency [1]: inactive
Potency [2]: inactive
Potency [3]: inactive
Potency [4]: inactive
Potency [5]: inactive
Potency [6]: inactive
Potency [7]: inactive
outcome [8]: inactive
Potency [9]: inactive
Potency [10]: 56.2 µM (active)
Potency [11]: 26.7 µM (active)

CCCc1c(-c2ccc(O)cc2)nn(-c2ccc(O)cc2)c1-c1ccc(O)cc1
Potency [1]: inactive
Potency [2]: inactive
Potency [3]: inactive
Potency [4]: inactive
Potency [5]: inactive
Potency [6]: inactive
Potency [7]: inactive
outcome [8]: inactive
Potency [10]: inactive

O=C(O)c1ccccc1Nc1cccc(OCc2ccc3ccccc3n2)c1
Potency [1]: inactive
Potency [2]: inactive
Potency [3]: inactive
Potency [4]: inactive
Potency [5]: inactive
Potency [6]: inactive
Potency [7]: inactive
outcome [8]: inactive
Potency [9]: inactive
Potency [13]: inactive
Potency [11]: 29.9 µM (active)

C=C1C[C@@]23CC[C@H]4[C@@](C)(CCC[C@@]4(C)C(=O)OC4OC(CO)C(O)C(O)C4O)[C@@H]2CC[C@]1(OC1OC(CO)C(O)C(O)C1OC1OC(CO)C(O)C(O)C1O)C3 (stereo not given in full)
Potency [1]: inactive
Potency [2]: inactive
Potency [3]: inactive
Potency [4]: inactive
Potency [5]: inactive
Potency [6]: inactive
Potency [7]: inactive
outcome [8]: inactive
Potency [11]: inactive

O=C(O)C1CCCNC1 (stereo not given)
Potency [1]: inactive
Potency [2]: inactive
Potency [3]: inactive
Potency [4]: inactive
Potency [5]: inactive
Potency [6]: inactive
Potency [7]: inactive
Potency [12]: inactive
Potency [9]: inactive
Potency [10]: inactive
Potency [11]: inactive

NC1C=CC=C(C(=O)O)C1 (stereo not given)
Potency [1]: inactive
Potency [2]: inactive
Potency [3]: inactive
Potency [4]: inactive
Potency [5]: inactive
Potency [6]: inactive
Potency [7]: inactive
Potency [12]: inactive
Potency [9]: inactive
Potency [10]: inactive
Potency [11]: inactive

CC(N)(Cc1ccc(O)cc1)C(=O)O (stereo not given)
Potency [1]: inactive
Potency [2]: inactive
Potency [3]: inactive
Potency [4]: inactive
Potency [5]: inactive
Potency [6]: inactive
Potency [7]: inactive
outcome [8]: inactive
Potency [10]: inactive
Potency [11]: inactive

CN1CCc2cc(Cl)c(O)cc2[C@@H](c2ccccc2)C1
Potency [1]: inactive
Potency [2]: inactive
Potency [3]: inactive
Potency [4]: inactive
Potency [5]: inactive
Potency [6]: inactive
Potency [7]: inactive
outcome [8]: inactive
Potency [9]: inactive
Potency [11]: inactive

CCCCC[C@H](CC(=O)NO)C(=O)N[C@H](C(=O)N1CCC[C@H]1CO)C(C)C
Potency [1]: inactive
Potency [2]: inactive
Potency [3]: inactive
Potency [4]: inactive
Potency [5]: inactive
Potency [6]: inactive
Potency [7]: inactive
outcome [8]: inactive
Potency [9]: inactive
Potency [10]: inactive
Potency [11]: inactive

O=C(O)/C(=C/c1c(C(=O)O)[nH]c2cc(Cl)cc(Cl)c12)c1ccccc1
Potency [1]: inactive
Potency [2]: inactive
Potency [3]: inactive
Potency [4]: inactive
Potency [5]: inactive
Potency [6]: inactive
Potency [7]: inactive
Potency [12]: inactive
Potency [10]: inactive
Potency [11]: inactive

O=c1ccn([C@@H]2O[C@H](COP(=O)(O)OP(=O)(O)O)[C@@H](O)[C@H]2O)c(=O)[nH]1
Potency [1]: inactive
Potency [2]: inactive
Potency [3]: inactive
Potency [4]: inactive
Potency [5]: inactive
Potency [6]: inactive
Potency [7]: inactive
Potency [12]: inactive
Potency [9]: inactive
Potency [10]: inactive
Potency [11]: inactive

O=C(O)/C=C/c1cnc[nH]1
Potency [1]: inactive
Potency [2]: inactive
Potency [3]: inactive
Potency [4]: inactive
Potency [5]: inactive
Potency [6]: inactive
Potency [7]: inactive
Potency [12]: inactive
Potency [10]: inactive
Potency [11]: inactive

Nc1ccc(CCNc2ncnc3c2ncn3C2OC(CO)C(O)C2O)cc1 (stereo not given)
Potency [1]: inactive
Potency [2]: inactive
Potency [3]: inactive
Potency [4]: inactive
Potency [5]: inactive
Potency [6]: inactive
Potency [7]: inactive
Potency [12]: inactive
Potency [9]: inactive
Potency [11]: inactive

COc1ccc(-c2cc3ncc(C)n3c(Nc3ncccc3C(N)=O)n2)cc1OC
Potency [1]: inactive
Potency [2]: inactive
Potency [3]: inactive
Potency [4]: inactive
Potency [5]: inactive
Potency [6]: inactive
Potency [7]: inactive
Potency [12]: inactive
Potency [11]: 26.7 µM (active)

— PubChem BioAssay (NCATS)
